# Laboratory results reported in PubChem BioAssay (Tox21).
# Results filed as inconclusive are left out. Where a call stands in place of a potency, no number is given. Unmarked numbers belong to inactive results. The source made the active and inactive calls. The call rests on the fitted dose curve; in most records, active means well fitted cell-killing curve with a large enough effect in the repeat runs; inconclusive means weak or mixed curves, or effect the other way; inactive means flat fitted curve, though single readings scatter.
# Columns and labels:
# [1] = cAMP Responsive Elements (CRE) small molecule antagonists, cell-based qHTS assay: qHTS cell viability counter screen (AID 2060913); further: nearly all actives have a fitted effect of over 40% in size
# Method in brief: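 Cytotoxicity read in the same wells as the CRE-bla HEK293T antagonist assay: after 3 h compound with 0.25 uM NKH477 final and 2 h beta-lactamase substrate, CellTiter-Glo luminescence measured.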
# [2] = cAMP Responsive Elements (CRE) small molecule agonists, cell-based qHTS assay: qHTS cell viability counter screen (AID 2060914); further: potency means the concentration at half of the fitted maximal effect;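 further: viability read after 3 h of compound exposure; nearly all actives have a fitted effect of over 50% in size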
# Method in brief: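 CRE-bla HEK 293T cells, plated 18 h at 37 °C, were exposed to compounds for 3 h at 37 °C/5% CO2. Viability was then measured in the same wells by CellTiter-Glo luminescence after 30 min at room temperature.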
compound,measurement,setting,value
CCOC(=O)OCC/C(SC(=O)OCC)=C(\C)N(C=O)Cc1cnc(C)nc1N,Potency,[1],inactive
same,Potency,[2],inactive
COc1ncnc(NS(=O)(=O)c2ccc(N)cc2)c1OC,Potency,[1],inactive
same,Potency,[2],inactive
Clc1cc(Cl)c(-c2c(Cl)c(Cl)cc(Cl)c2Cl)cc1Cl,Potency,[1],inactive
same,Potency,[2],inactive
CCCCCCCCCCCCCCCCBr,"viability change, negative = cytotoxic",[1],-5.25% [at 18.9 µM]
same,"activity change, negative = cytotoxicity",[2],6.55% [at 18.9 µM]
c1cc(CN2CCCCC2)cc(OCCCNc2nc3ccccc3s2)c1,Potency,[1],inactive
same,Potency,[2],inactive
Cc1cccc2c1ccc1ccccc12,Potency,[1],inactive
same,Potency,[2],inactive
CCCCCCCC(=O)[O-].CCCCCCCC(=O)[O-].[Zn+2],Potency,[1],inactive
same,Potency,[2],inactive
O=C(/C=C/c1ccccc1)OCCCc1ccccc1,Potency,[1],inactive
same,Potency,[2],inactive
CCC(C)C=O (configuration not stated),Potency,[1],inactive
same,Potency,[2],inactive
CCCCCCCCCCCCCCCS(=O)(=O)Oc1ccccc1,Potency,[1],inactive
same,Potency,[2],inactive
CC(C)(C)c1ccc(C=O)cc1,Potency,[1],inactive
same,Potency,[2],inactive
O=C(Cl)c1cccc(C(=O)Cl)c1,Potency,[1],inactive
same,Potency,[2],inactive
O=C1OC2(c3ccccc31)c1cc(I)c(O)c(I)c1Oc1c2cc(I)c(O)c1I,Potency,[1],inactive
same,Potency,[2],inactive
OC(CCN1CCCCC1)(c1ccccc1)C1CCCCC1 (configuration not stated),Potency,[1],inactive
same,Potency,[2],inactive
CCOC(=O)c1ccc(OCCN2C[C@H](O)[C@@H](O)[C@H](O)[C@H]2CO)cc1,Potency,[1],inactive
same,Potency,[2],inactive
CCC(C)(C)CC,Potency,[1],inactive
same,Potency,[2],inactive
Cc1ccc(OC(=O)c2ccccc2O)cc1,Potency,[1],inactive
same,Potency,[2],inactive
CCC(C)N (configuration not stated),Potency,[1],inactive
same,Potency,[2],inactive
COc1ccc(C(=O)c2ccccc2O)c(O)c1,Potency,[2],inactive
O=C(O)/C=C(\CC(=O)O)C(=O)O,Potency,[2],inactive
C/C=C/C(=O)C1=C(C)CCCC1(C)C,Potency,[2],inactive
C[C@H](CCC(=O)O)[C@H]1CC[C@H]2[C@@H]3CC[C@@H]4C[C@H](O)CC[C@]4(C)[C@H]3C[C@H](O)[C@]12C,Potency,[2],inactive
CCCCOC(=O)CCC(C)=O,Potency,[2],inactive
CC1(C)[C@@H](O)CC[C@]2(C)[C@H]3C(=O)C=C4[C@@H]5C[C@@](C)(C(=O)O)CC[C@]5(C)CC[C@@]4(C)[C@]3(C)CC[C@@H]12,Potency,[2],inactive
Nc1cccnc1N,Potency,[2],inactive
O=CC1CC1,Potency,[2],inactive
O=C(Cl)c1cccc([N+](=O)[O-])c1,Potency,[2],inactive
C[C@@H]1C[C@H]2O[C@@]3(O[C@@H]2C(C)(C)O)[C@H](O)[C@@]2(C)[C@@H]4CC[C@H]5C(C)(C)[C@@H](O[C@@H]6OC[C@@H](O)[C@H](O)[C@H]6O)CC[C@@]56C[C@@]46CC[C@]2(C)[C@@H]13,Potency,[2],inactive
NC(=O)N(O)[C@@H]1C=C[C@H](Oc2cccc(Oc3ccc(F)cc3)c2)C1,Potency,[2],inactive
CCCCCCOC(=O)C(C)C,Potency,[2],inactive
CC(C)(C)c1ccc(OCC2CO2)cc1 (configuration not stated),Potency,[2],inactive
Cc1ccc(S(=O)(=O)O)cc1C,Potency,[2],inactive
Oc1ccc(Sc2ccc(O)cc2)cc1,Potency,[2],inactive
NC(N)=NCCN1CCCCCCC1,"activity change, negative = cytotoxicity",[2],-6.13% [at 0.349 µM]
C[C@]12CCC(=O)C=C1CC[C@@H]1[C@@H]2CC[C@@]2(C)[C@H]1CC[C@]2(O)C(=O)CO,Potency,[2],inactive
Cc1cc(C)c(N=Nc2c(O)c(S(=O)(=O)O)cc3cc(S(=O)(=O)O)ccc23)cc1C,"activity change, negative = cytotoxicity",[2],4.39% [at 8.39 µM]
O=C1NC(=O)c2ccccc21,Potency,[2],inactive
CC(=O)OC1C2(C)CCC(C2)C1(C)C (configuration not stated),Potency,[2],inactive
CCN(CC)c1ccc(C(=C2C=CC(=[N+](CC)CC)C=C2)c2cc(S(=O)(=O)O)ccc2S(=O)(=O)[O-])cc1,Potency,[2],inactive
C/C=C1\C(=O)C[C@H]2[C@@H]3CCC4=CC(=O)CC[C@]4(C)[C@H]3CC[C@]12C,Potency,[2],inactive
CC1CCN(CCCC(=O)c2ccc(F)cc2)CC1,Potency,[2],inactive
O=C1CCC(C2CCCCC2)CC1,Potency,[2],inactive
O=C1CCCN1C1CCCCC1,Potency,[2],inactive
O=C(O)C(S)C(S)C(=O)O (configuration not stated),Potency,[2],inactive
CCCCCCCCCCCCSCCOCCO,Potency,[2],inactive
OC1C(O)C(O)C(O)C(O)C1O (configuration not stated),Potency,[2],inactive
CC[C@]1(O)C[C@@H]2CN(CCc3c([nH]c4ccccc34)[C@@](C(=O)OC)(c3cc4c(cc3OC)N(C)[C@H]3[C@@](O)(C(=O)OC)[C@H](OC(C)=O)[C@]5(CC)C=CCN6CC[C@]43[C@@H]65)C2)C1,Potency,[2],inactive
C/C(=N\O)[C@@H](C)NCC(C)(C)CN[C@H](C)/C(C)=N/O,Potency,[2],inactive
COC(=O)[C@]1(C)CCC[C@@]2(C)[C@H]1CC=C1C=C(C(C)C)CC[C@@H]12,Potency,[2],inactive
CC(=O)CCC=C(C)C,Potency,[2],inactive
C/C(=N\O)c1ccc(OCC(=O)N2CCCCC2)cc1,Potency,[2],inactive
CCCC(=O)OC/C=C(\C)CCC=C(C)C,Potency,[2],inactive
C=CCCCCCCCCCCCC,Potency,[2],inactive
Cc1c(C(=O)c2c[nH]n(C)c2=O)ccc(S(C)(=O)=O)c1C1=NOCC1,Potency,[2],inactive
Cc1cc2c(C(C)C)c(O)c(O)c(C=O)c2c(O)c1-c1c(C)cc2c(C(C)C)c(O)c(O)c(C=O)c2c1O,Potency,[2],26.6 µM (active)
CCCNCC(O)COc1ccccc1C(=O)CCc1ccccc1 (configuration not stated),Potency,[2],inactive
CCOC(=O)CN,Potency,[2],inactive
Cc1cccc2n[nH]nc12,Potency,[2],inactive
CCC(=O)OCCOc1ccccc1,Potency,[2],inactive
CC(CCl)OC(C)CCl (configuration not stated),Potency,[2],inactive
c1ccc2ccccc2c1,Potency,[2],inactive
COc1ccccc1NC(=O)c1cc2ccccc2cc1O,Potency,[2],30.6 µM (active)
Fc1ccccc1[C@@H](F)COC1CCC(Nc2ncnc3[nH]ncc23)CC1 (some centres not stated),Potency,[2],inactive
O=C(Nc1ccc([N+](=O)[O-])cc1)Nc1ccc([N+](=O)[O-])cc1 (tested in a mixture with another compound),Potency,[2],inactive
O=C1CCCCCN1SSN1CCCCCC1=O,Potency,[2],inactive
CCCCCCCOC(C)=O,Potency,[2],inactive
C/C=C1/CC2C=CC1C2 (configuration not stated),Potency,[2],inactive
CC(=O)OCC1=C(C(=O)O)N2C(=O)[C@@H](NC(=O)Cc3cccs3)[C@H]2SC1,Potency,[2],inactive
Cc1ccsc1/C=C/C1=NCCCN1C,Potency,[2],inactive
CC(=O)Nc1cccc(N)c1,Potency,[2],inactive
CCCCCCCC#N,Potency,[2],inactive
CC(C)=CCNc1ncnc2c1ncn2[C@@H]1O[C@H](CO)[C@@H](O)[C@H]1O,Potency,[2],inactive
CC(C)(C)c1cc(C(C)(C)C)c(O)c(C(C)(C)C)c1,Potency,[2],inactive
O=C(Oc1ccccc1)c1ccccc1,Potency,[2],inactive
